# Laboratory results taken from the OligoGym collection.
# Molecular target: DNAJC13
# Test: pooled miR-30 sensor sort-seq; sequence = guide strand
# Details: shRNA
# Also: reference of the scale not given here.
row,Sequence,sensor-assay potency score (higher = more potent)
1,TTTTCTACTTCTTTCTTCCAGG,-0.404
2,TTGTTGTGTAGAAACATGCCAG,-0.232
3,TAGACCAACAGTATCTGCTCGC,0.515
4,TTGTCTCTAACATGCATCCGAT,-1.12
5,TATCTTTCAGTTCTTCTCGTGT,-0.0145
6,TTGAATTGCAGAACATATCCAG,0.63
7,TTGTGCTACTAATTCACTCTGC,0.635
8,TACTAATTCACTCTGCTCCTTC,0.364
9,TTGATTATTTTTGTACTCGATG,-0.943
10,TTCAATTACATTGCTTTGCAGT,-0.243
11,TTAAGGAAGAGAATCAACCTAT,-0.138

# Molecular target: DNAJC19
# Test: as above
# Details: shRNA
row,Sequence,sensor-assay potency score (higher = more potent)
1,TTTATTAGTGTATAAATTCTAA,-0.615
2,ATGAACAATATTTCTATTCAGA,-0.967
3,TTCGTCGATGAGCATCTCTTAT,-1.36
4,TTCAGTTTTGCTAACAGGGTTT,-0.256
5,TTCACTTTTAAATACAAGGTTC,-0.645
6,TTAAAAGCATAATTCGTCGATG,-0.449
7,TAAAATTGTAGCTCTGAGGCAT,0.463
8,TAAACAAGAAAATTATACCAAG,-1.18
9,TTTAAAAGCATAATTCGTCGAT,0.123
10,TAAATCTTTAGCTTCATTGATT,-0.54
11,TTGATATTGAGAACATTTCAGT,-0.702
12,TTTTTTAAAATTGTAGCTCTGA,0.364

# Molecular target: DNAJC4
# Test: as above
# Details: shRNA
row,Sequence,sensor-assay potency score (higher = more potent)
1,TTAACTTCCTCAGTGCTGGCAC,0.72
2,TTTGGGGGACTACCTGAGCGGA,-1.85
3,TCGCTCAGCTCCACAAAGCGGC,-1.13
4,TTCATCCATGAAGTTAAGGTGC,-0.818
5,TTGTCATGGACTGTGGTTCGTG,-0.505
6,TTGTTTGTGTTGCTGCTGCCTC,-0.896
7,TTGGGGGACTACCTGAGCGGAG,-1.16
8,TAGAAGGCTGTGATGATCCGAT,0.303
9,TTGTCGCTCCTGCTGAAGGATG,-1.56
10,TAGCCGTTGTCGCTCCTGCTGA,-1.23
11,TGCATCTGCTTCACCTTCCTGA,-0.639
12,TTTGGTGGGCAGACTTGTCATG,-0.548

# Molecular target: DNAJC8
# Test: as above
# Details: shRNA
row,Sequence,sensor-assay potency score (higher = more potent)
1,TTTTTCGAAGTTAGAACCGAGT,-0.8
2,TTTCTTCATCTGTAACTTCAGG,-0.78
3,TTGTCTGTTTATATACAGCTTG,-0.738
4,TTTATATACAGCTTGTTTGAAC,-0.768
5,TTTCTAACCATCACAATTCAGT,-0.77
